Screening data as filed in PubChem BioAssay.
An excerpt weighted towards active compounds, which were near 7.8% of everything screened.
Marburg entry inh – blocks Marburg virus binding to or entry into cells; Marburg virus pseudotyped entry inhibition, cell reporter; actives 1.8% (n = 300,000); Potency, µM (top dose mostly 37.8 µM), without a hit: at the highest dose activity change, negative = inhibition, most hits filed as inhibitors; calls by dose curve; tested in HEK293 cells; note: potency is the fitted concentration of half-maximal effect
HCV inh – inhibitors of hepatitis C virus infection; Huh7.5.1 HCVcc-Cre infection, luciferase reporter, 44 h; Potency, µM (highest dose often 41.8 µM), for inactives: at the highest dose activity change, negative = inhibition, usual class: inhibitors; actives 3.4% (n = 340,000); AID 651820; active = well fitted inhibition curve with a large enough effect; inconclusive = small, poorly fitted or top-dose-only effect, or another doubt; inactive = no such curve, though single readings can be large or run the other way; note: potency is the fitted concentration of half-maximal effect
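Antiviral activity was scored by luciferase reporter output from cells infected with HCVcc-Cre (~0.5 moi) in presence of compound, 44 h infection period, cells seeded 1,000/well 4 h prior.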
Vaccinia Venus – inhibitors of vaccinia virus (Venus reporter); AID 720580; Vaccinia virus Venus reporter expression, fluorescence; Potency, µM (series often up to 36.5 µM), without a hit: top-dose activity change, negative = inhibition, hits mostly inhibitors; actives 0.46% (n = 330,000); calls by dose curve; tested in A549 cells; note: potency is the fitted concentration of half-maximal effect; nearly all actives have a fitted effect of over 30% in size
VACV mCherry inh – vaccinia inhibition (mCherry reporter); actives 0.63% (n = 310,000); Potency, µM (top dose mostly 36.5 µM), inactives show at the highest dose activity change, negative = inhibition, most hits filed as inhibitors; Vaccinia virus mCherry reporter infection, fluorescence; AID 720579; calls by dose curve; tested in A549 cells; note: potency is the fitted concentration of half-maximal effect; nearly all actives have a fitted effect of over 35% in size
LASV entry inh – blocks Lassa virus binding to or entry into cells; Lassa virus pseudotype entry inhibition, cell reporter; Potency, µM (doses to about 37.9 µM), for the others: top-dose activity change, negative = inhibition, most hits filed as inhibitors; actives 1.2% (n = 300,000); calls by dose curve; tested in HEK293 cells; note: potency is the fitted concentration of half-maximal effect; nearly all actives have a fitted effect of over 50% in size
HCMV inh – inhibitors of human cytomegalovirus; actives 4.5% (n = 410,000); AID 1259415; HFF cells, HCMV-luciferase reporter, 72 h; active compounds read low; activity change, negative = inhibition, % at 57.5 µM; in the data active = activity change below about -60%; inconclusive = no clear call, values can overlap the other calls; inactive = above about -39%
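Two-dose cell screen: HFF monolayers treated with compounds and infected with luciferase-expressing HCMV at 1 PFU/cell, 72 h at 37C, then lysed for luciferase measurement.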
* hit, by the source's call; [ ] = dose if it differs, or a comment. % is set by controls: 0 for no effect and ±100 for the full control effect.

COc1ccc(OC)c(NC(=O)CC2SC(=Nc3ccc(F)cc3)N(CCC3=CCCCC3)C2=O)c1 (stereo not drawn) was read as Marburg entry inh inconclusive, HCV inh inconclusive, Vaccinia Venus -15%, VACV mCherry inh -5%, LASV entry inh inconclusive and HCMV inh 2.
For O=C(NCC1CCN(Cc2ccccc2Cl)CC1)c1cc2ccc3cccnc3c2[nH]1 the results were Vaccinia Venus -11%, VACV mCherry inh -23%, LASV entry inh -23%[46.1 µM] and HCMV inh -5.
O=C1[C@@H]2CSCCS(=O)(=O)N2C(=O)N1C1CCCCC1 was read as LASV entry inh 4%[46.1 µM] and HCMV inh -19.
For CN(C1CCCCC1)S(=O)(=O)c1ccc2c(c1)c(=O)c(C(=O)N1CCN(c3ccccc3F)CC1)cn2C the results were Marburg entry inh inconclusive, Vaccinia Venus 11%, VACV mCherry inh -2%, LASV entry inh 11%[46.1 µM] and HCMV inh 12.
Screening Cc1nn(Cc2ccc(Cl)cc2)c(C)c1NC(=O)c1cc(-c2ccc3c(c2)OCO3)on1 returned Marburg entry inh inconclusive, HCV inh 32µM*, LASV entry inh -18% and HCMV inh -94*.
`COCCNC(C(=O)Nc1ccc([N+](=O)[O-])cc1Br)c1ccccc1` (stereo not drawn) gave Marburg entry inh -9%, HCV inh -16%, Vaccinia Venus -24%, VACV mCherry inh -5%, LASV entry inh -5% and HCMV inh -82*.
For Cc1ccc2nc(CNC(=O)c3cc(NC(=O)c4ccccc4)cc4ncn(C5CCCC5)c34)cn2c1 the results were Vaccinia Venus -15% and VACV mCherry inh inactive.
CCOc1ccc2[nH]c3c(NCCOC)ncnc3c2c1 was read as HCV inh -11% and HCMV inh 27.
CC(Nc1oc(-c2ccc(COc3ccc(Cl)cc3)o2)nc1C#N)c1ccccc1 (stereo not drawn) was read as Marburg entry inh -14%[46.1 µM], Vaccinia Venus -15%, VACV mCherry inh -25%, LASV entry inh -25%[46.1 µM] and HCMV inh -74*.
Screening CCOC(=O)c1c(-c2ccccc2)csc1NC(=O)c1cc(-c2ccc(F)cc2)on1 returned Marburg entry inh -13%[46.1 µM], Vaccinia Venus 12%, VACV mCherry inh -8%, LASV entry inh 2%[46.1 µM] and HCMV inh 8.
Cc1cc(C(=O)Nc2ccccc2N2CCOCC2)no1 was read as HCV inh 0% and HCMV inh 0.
For COc1ccccc1-c1noc2nc(Nc3cccc(Cl)c3)ccc12 the results were HCMV inh 18.
For COc1ccc(C2(C(=O)c3ccccc3)C(=O)c3ccccc3C2=O)cc1 the results were HCV inh 3.5µM*.
For CCc1ccc(NC(=O)CSc2nccn2-c2ccc(F)cc2)cc1 the results were Vaccinia Venus -20%, VACV mCherry inh -2%, LASV entry inh 8%[46.1 µM] and HCMV inh -66*.
For CCC1CN(S(=O)(=O)c2cc(-c3onc(C)c3C)ccc2C)c2cc(Cl)ccc2O1 (stereo not drawn) the results were Vaccinia Venus -11%, VACV mCherry inh -18%, LASV entry inh -25%[46.1 µM] and HCMV inh -67*.
`CCN(CC)CCN(C(=O)c1ccco1)c1nc2ccc(Br)cc2s1` gave Vaccinia Venus -2%, VACV mCherry inh -13%, LASV entry inh inconclusive and HCMV inh -21.
For Cn1c(-c2cccc(C(F)(F)F)c2)cc2cnc(Nc3ccc(Oc4ccccc4)cc3)cc21 the results were HCMV inh -15.
For CCOc1ncccc1C(=O)Nc1ccc(C)c(S(=O)(=O)N2CCCCCC2)c1 the results were HCV inh 14µM* and HCMV inh -15.
